Screens: PubChem, The Scripps Research Institute Molecular Screening Center
Shown are actives, neighbours in structure and some others; about 3.5% of the full set was active somewhere.
TEAD-YAP inh: TEAD-YAP interaction inhibition, primary screen, TEAD-YAP interaction inhibitor project, luminescence, HEK-TIYL cells | TEAD-Gal4/YAP UAS-luciferase luminescence | 640,000 compounds, 1.4% hits | inhibition, % at 9.12 µM; in the data active means inhibition above about 32%
MITF inh: MITF inhibitors, primary screen, biochemical, AlphaScreen, human | Microphthalmia-associated transcription factor (Homo sapiens), O75030 | AlphaScreen MITF homodimerization, bead proximity signal | inhibition, % at 2.6 µM | 650,000 compounds, 0.91% hits | AID 1259374, 2018; in the data active means inhibition above about 50%
GPR151 activ: activators of human GPR151, primary screen, cell-based, PathHunter beta-arrestin, luminescence | 650,000 compounds, 1% hits | PathHunter beta-arrestin GPR151 cells | G-protein coupled receptor 151 (Homo sapiens), Q8TDV0 | activation, % at 11.2 µM; in the data active means activation above about 4.9%
Target sequence (Q8TDV0 whole entry, looked up): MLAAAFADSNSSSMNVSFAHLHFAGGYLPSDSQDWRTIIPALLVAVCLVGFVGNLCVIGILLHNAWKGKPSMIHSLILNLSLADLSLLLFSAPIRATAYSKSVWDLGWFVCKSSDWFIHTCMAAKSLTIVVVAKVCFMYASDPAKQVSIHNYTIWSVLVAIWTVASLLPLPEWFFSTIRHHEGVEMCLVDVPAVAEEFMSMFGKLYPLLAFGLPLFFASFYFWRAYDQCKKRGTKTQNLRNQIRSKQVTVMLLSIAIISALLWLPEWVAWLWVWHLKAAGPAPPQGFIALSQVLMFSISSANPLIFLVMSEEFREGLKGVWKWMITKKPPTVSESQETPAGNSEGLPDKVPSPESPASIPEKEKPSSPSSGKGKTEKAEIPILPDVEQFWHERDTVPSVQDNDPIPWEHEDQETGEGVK
FBW7 activator: FBW7 E3 ligase activators, primary screen, biochemical, AlphaScreen, human; AlphaScreen FBW7–phospho-cyclin E peptide binding, activator screen; normalized activity (activation), % at 26.1 µM; 650,000 compounds, 0.13% hits; AID 1259310, 2017; in the data active means normalized activity above about 1.9%;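 further: purified mutant Fbw7 with reduced substrate affinity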
GPR151 confirm: GPR151 activators, triplicate retest, confirmation, cell-based, PathHunter beta-arrestin, luminescence. 6,700 tested, under 10 active. activation, % at 11.2 µM. GPR151 PathHunter beta-arrestin cells, 90 min; % of EA-reagent control over plate median. shares compounds with GPR151 activ;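 active means mean percent activation across replicates above the confirmation screen cutoff of 4.91%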
GPR119 counter: GPR119 activators in beta-arrestin cells, counter-screen for GPR151 activator project, cell-based, PathHunter beta-arrestin, luminescence, triplicate. shares compounds with GPR151 activ. 90 min; 0 = compound-well median, 100 = enzyme-acceptor control. activation, % at 11.2 µM. 6,700 compounds, 0.3% hits. AID 1508611, 2020;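 active means mean percent activation in the counterscreen above 29.09%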;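 further: counterscreen on off-target GPR119 to flag nonselective hits from the GPR151 activator screen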
Large screens that a line does not name were inactive (follow-up assays come after a bar, where shown); ! = not active in a repeat.

Cc1cccc(CN2C(=O)C3CCCN3c3ccc(C#N)cc32)c1 (configuration not stated)	GPR151 activ 9.4 | GPR151 confirm inactive | GPR119 counter inactive
CCCCCSc1nnc2c(n1)OC(CC)Nc1ccccc1-2 (configuration not stated)	none
O=C(Oc1ccccc1)c1ccc(NS(=O)(=O)c2cccc3cccnc23)cc1	none
Cc1ccccc1NC(=O)C(=O)NCCOc1ccc(Cl)cc1	none
CC(=O)N1CCc2cc(S(=O)(=O)N[C@@H](C)C(=O)O)ccc21	none
CC(=O)N1CCc2cc(Br)cc(S(=O)(=O)NC3CCCC3)c21	none
COc1cccc(C(=O)NCc2nnc(SCC(=O)N3N=C(c4cccs4)CC3c3ccc(C)cc3)n2-c2ccccc2)c1 (configuration not stated)	none
O=C1c2cc([N+](=O)[O-])cc3cc([N+](=O)[O-])cc(c23)C(=O)N1c1ccc(Br)cc1	none
CNc1c(N)c(=O)oc2ccccc12	none
COc1ccc(Cl)cc1NC(=O)C(N)=O	none
Cc1ccc(C(=O)C2=C(O)C(=O)N(CCN3CCOCC3)C2c2ccccn2)o1 (configuration not stated)	GPR151 activ 7.9 | GPR151 confirm inactive | GPR119 counter inactive
COCCCN1C(=O)c2ccc(C(=O)Oc3ccc(C(C)(C)C)cc3)cc2C1=O	GPR151 activ 5.2 | GPR151 confirm inactive | GPR119 counter inactive
O=c1c2sccc2nc(SCc2ccc(F)cc2)n1Cc1ccc2c(c1)OCO2	none
COCCO[C@H]1[C@H](NC(=O)C(C)C)c2ccccc2C12CCN(C(=O)CCC(C)C)CC2	GPR151 activ 5.2 | GPR151 confirm inactive | GPR119 counter inactive
CCOc1cc(/C=N/N=C2/NC(=O)CS2)cc(Cl)c1O	GPR151 activ 7.1 | GPR151 confirm inactive | GPR119 counter inactive
Cc1cc(C(=O)CSc2n[nH]c(N)n2)c(C)n1Cc1ccco1	none
Cc1ccccc1-n1c(SCC(N)=O)nc2ccccc2c1=O	GPR151 activ 5.2 | GPR151 confirm inactive | GPR119 counter inactive
CC1(C)Cc2c(sc3ncnc(NNC(=O)c4ccccc4)c23)CO1	GPR151 activ 6.3 | GPR151 confirm inactive | GPR119 counter inactive
O=C(CCCCCCN1C(=O)c2ccccc2C1=O)NN(c1ccccc1)c1ccccc1	GPR151 activ 6.2 | GPR151 confirm inactive | GPR119 counter inactive
CC(=O)Nc1ccc(Nc2nc(-c3ccc(C(=O)N4CCN(C)CC4)cc3)nc3c2ncn3C2CCCCC2)cc1	none
CC(SCc1ccccc1)C(=O)NCc1cccnc1 (configuration not stated)	GPR151 activ 8.0 | GPR151 confirm inactive | GPR119 counter inactive
c1ccc(Cn2cc(-c3ncoc3-c3ccnc(Nc4ccc(N5CCOCC5)cc4)c3)cn2)cc1	TEAD-YAP inh 45, GPR151 activ 6.0 | GPR151 confirm inactive | GPR119 counter inactive
CC(C)N1CCN(Cc2ccc(OCCO)cc2)CC1CCO (configuration not stated)	GPR151 activ 5.2 | GPR151 confirm inactive | GPR119 counter inactive
Cc1cc(NC(=O)c2cc(-c3ccccc3O)no2)nn1CC(=O)N1CCOCC1	GPR151 activ 5.6 | GPR151 confirm inactive | GPR119 counter inactive
COc1ccc2c(c1)-c1c(ssc1=S)C(C)(C)N2C(=O)Cc1ccccc1	GPR151 activ 6.3 | GPR151 confirm inactive | GPR119 counter inactive
Clc1cccc(Cl)c1-c1nnc2ccc3ccccc3n12	none
COc1ccc(Cl)cc1NC(=O)CSc1nc(=O)n2ccccc2n1	GPR151 activ 5.7 | GPR151 confirm inactive | GPR119 counter inactive
C=CCNC(=O)CN1CCN(C(c2ccccc2)c2ccccc2)CC1	GPR151 activ 6.2 | GPR151 confirm inactive | GPR119 counter inactive
Cc1csc(NC(=O)CSc2nc(C3CC3)nc3sc(C)c(C)c23)n1	GPR151 activ 6.3 | GPR151 confirm inactive | GPR119 counter inactive
CC(C)NC(=O)[C@@H]1C[C@@H](NCc2ccc(F)cc2)CN1Cc1ccccc1Cl	none
Cc1cc(S(=O)(=O)N2CCN(c3ccccc3O)CC2)c(C)s1	none
CCOC(=O)/C(C(C)=O)=C(\C=C\N(C)C)N(C)C	none
Cc1ccccc1C(=O)N/N=C/c1ccc(OCC(=O)N2CCCCC2)cc1	GPR151 activ 6.7 | GPR151 confirm inactive | GPR119 counter inactive
CCOC(=O)C1=C(C)NC2=C(C(=O)CCC2)C1c1ccc(OC)c(OC)c1OC (configuration not stated)	none
C[C@H]1C(=O)N2CCN(C(=O)c3ccc(-c4ccccc4)cc3)C[C@@H]2C(=O)N1C	none
COc1cc(/C=N/n2c(-c3ccncc3)n[nH]c2=S)cc(Br)c1O	GPR151 activ 5.0 | GPR151 confirm inactive | GPR119 counter inactive
CCCCC[C@H](O)/C=C/[C@H]1C=CC(=O)[C@@H]1CCCCCCC(=O)OCC	GPR151 activ 4.9 (no result: TEAD-YAP inh, FBW7 activator) | GPR151 confirm inactive | GPR119 counter inactive
CC(C)[C@@H](OCc1ccccc1)[C@H](C)/C=N/O[C@H](C)c1cn([C@H](CO)Cc2ccccc2)nn1	GPR151 activ 6.1 (no result: TEAD-YAP inh) | GPR151 confirm inactive | GPR119 counter inactive
N#CC1=C(S)N(c2ccccc2)C(c2ccco2)NC1=O (configuration not stated)	none
CCOC(=O)C1CCN(CCC(=O)Nc2ccc(Br)c(C)c2)CC1	GPR151 activ 10 | GPR151 confirm inactive | GPR119 counter inactive
CC(C)C(C)NC(=O)CSc1nnc(COc2ccccc2Cl)o1 (configuration not stated)	GPR151 activ 7.7 | GPR151 confirm inactive | GPR119 counter inactive
c1cn2cc(Cc3nnc4n3CCCCC4)nc2s1	none
COc1ccc(CNC(=O)c2cnn3c(C(F)(F)F)cc(-c4ccc(F)cc4)nc23)cc1	none
Cc1cc(-c2cnc(N3CCOCC3)nc2C2CCCN(C(=O)c3cccs3)C2)on1 (configuration not stated)	none
CC(=O)C1=C(C)NC(SCC(N)=O)=C(C#N)C1c1cccc([N+](=O)[O-])c1 (configuration not stated)	GPR151 activ 9.3 | GPR151 confirm inactive | GPR119 counter inactive
CCOC(=O)C1=C(c2ccccc2)N=c2s/c(=C\c3ccc(OC)cc3)c(=O)n2C1c1ccc(Cl)cc1 (configuration not stated)	none
Cc1ccc(N=C(NN)c2ccc3ccccc3n2)c(C)c1	none
Cc1cccn2c(CN[C@@H]3CCCC[C@H]3c3ccccc3)c(C(=O)N3CCOCC3)nc12	GPR151 activ 5.0 | GPR151 confirm inactive | GPR119 counter inactive
CCc1ccccc1N(C(C)=O)C1C=CS(=O)(=O)C1 (configuration not stated)	none
